Screens (PubChem)
Shown are actives, neighbours in structure and some others; about 12% of the full set was active somewhere.
SARS PLpro yeast: inhibitors of SARS-CoV papain-like protease in yeast. S. cerevisiae expressing SARS-CoV PLpro, growth rescue. Potency, µM (highest dose often 32.9 µM), for inactives: top-dose activity, positive = growth rescue, most hits filed as activators. 330,000 tested, 0.19% active. AID 485353; calls by dose curve; also: 0% is about no effect; nearly all actives have a fitted effect of over 55% in size
Pf growth 96h: P. falciparum growth inhibition at 96 hours. Potency, µM (doses to about 28.7 µM), for inactives: at the top dose activity change, negative = inhibition, actives largely listed as inhibitors. P. falciparum luciferase reporter growth, 96 h. AID 504834. 320,000 tested, 6.9% active; also: % is scaled to controls: 0 for no effect and ±100 for the full control effect
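P. falciparum expressing integrated firefly luciferase, in erythrocytes at 2% hematocrit, 0.05% parasitemia, incubated with compounds 96 h at 37 C, 5% CO2. Growth inhibition read as loss of luminescence; two-generation exposure targets delayed-death apicoplast inhibitors.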
Pf growth 48h: P. falciparum growth inhibition at 48 hours (one generation); P. falciparum luciferase growth in erythrocytes, 48 h; Potency, µM (doses to about 28.7 µM), for inactives: top-dose activity change, negative = inhibition, actives largely listed as inhibitors; 310,000 tested, 5.9% active; AID 504832; also: % is scaled to controls: 0 for no effect and ±100 for the full control effect
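Luciferase-expressing parasites in RBCs, 2% Hct / 0.1% parasitemia final; RPMI 1640 + 0.5% Albumax; 37 C, 5% CO2, one generation; luminescence read-out, lower signal = inhibition.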
Sm TGR inh: inhibitors of Schistosoma mansoni thioredoxin glutathione reductase; purified TGR, DTNB reduction, TNB absorbance 405 nm; Potency, µM (titrated, usually from 114 µM), for inactives: top-dose activity change, negative = inhibition, hits mostly inhibitors; 360,000 tested, 3% active; also: % is scaled to controls: 0 for no effect and ±100 for the full control effect; nearly all actives have a fitted effect of over 60% in size
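Kinetic colorimetric format: TGR-catalysed, NADPH-driven DTNB reduction monitored via TNB absorbance. Enzyme dispensed at 20 nM; compound exposure 15 min at room temperature before reaction start.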
* hit, by the source's call; ? = inconclusive; . = no result given; ! = not active in a repeat; [ ] = another dose, or the depositor's remark. Unless noted, calls follow the shape of the dose curve; as a rule, active = well fitted curve in the direction sought with a large enough effect; inconclusive = small, poorly fitted or top-dose-only effect, or another doubt; inactive = no such curve, though single readings can be large; an effect the other way counts as inactive or inconclusive. Potency is read from the fitted curve at half-maximal effect.

SMILES	SARS PLpro yeast	Pf growth 96h	Pf growth 48h	Sm TGR inh
CCc1ccc(/C=N/NC(=O)c2cc(-c3ccccc3OC)nc3ccccc23)s1	-3%	2.6µM*	.	-2%
CCOc1ccc(-c2cc(CCCC(=O)NCCc3cc(OC)c(OC)c(OC)c3)no2)cc1	.	.	.	0%
CCOC(=O)c1sc2nc(SCC(=O)N(CC)CC)n(CCCN3CCCC3=O)c(=O)c2c1C	4%	-92%	2.1µM*	-7%
Cc1ccc(C)c(CN2C(=O)c3ccccc3S(=O)c3ccc(C(=O)N4CCN(c5ccccn5)CC4)cc32)c1 (centres undefined)	2%	?	12µM*	2%
CC(Sc1nnc(-c2ccco2)n1C)C(=O)Nc1nccs1 (centres undefined)	6%	5.2µM*	?	?
CCCCC(O)(c1ccc(OC)cc1)C(CN1CCOCC1)c1ccccc1 (centres undefined)	-2%	24%	.	-20%
CCc1ccccc1OCC(=O)Nc1ccc(F)c(S(=O)(=O)N2CCOCC2)c1	1%	13µM*	?	0%
Cc1cccc(C)c1Nc1nnc(SCc2cn3cccc(C)c3n2)s1	-10%	10µM*	?	-9%
COc1ccc(-c2nc3ccccc3c(=O)n2O)cc1	-1%	?	?	12%
C=CCNCc1ccccc1[N+](=O)[O-]	-6%	56%	27%	?
CCOc1ccc2[nH]cc(S(=O)(=O)c3ccc(C)cc3)c(=O)c2c1	2%	-8%	?	-1%
CS(=O)(=O)c1nc(S(=O)(=O)c2ccc(Cl)cc2)c(NCc2ccccn2)s1	-1%	32%	?	35µM*
CCCC(c1nnnn1CC1CCCO1)N1CCN(c2cc(Cl)ccc2C)CC1 (centres undefined)	-12%	-1%	13µM*	4%
CCOC(=O)c1sc(NC(=O)CSc2nnc(-c3ccc(OC)cc3)n2CCOC)nc1C	-12%	13µM*	?	-6%
O=C(CCS(=O)(=O)c1ccc(Cl)cc1)NC1CCCC1	1%	.	.	.
Cc1ccc(C)c(NC(=S)NNC(=O)c2csc(C(C)C)c2)c1	10µM*	-6%	27%	-2%
Cc1ccccc1N1C(=O)C(Oc2ccc(Cl)cc2)C1CNC(C)(C)C (centres undefined)	-5%	47%	12µM*	-5%
CCOC(=O)N1CCN(C2=C(NS(=O)(=O)c3ccccc3)C(=O)c3ccccc3C2=O)CC1	-2%	9.3µM*	13µM*	-31%
CCOc1ccc(N2C(=O)/C(=C/c3ccco3)C(=O)NC2=S)cc1	-3%	?	10%	22µM*
COc1cnc(-c2ccccn2)nc1Oc1ccccc1Cl	8%	2.6µM*	7.4µM*	5%
CC(=O)Nc1ccc2c(c1)nc(CCN1CCN(c3ccccn3)CC1)n2C	1%	26%	42%	0%
CC[n+]1c(/C=C/c2ccc(N(C)C)cc2)ccc2ccccc21	-131%	0.41µM*	0.66µM*	?
CC1OC(Oc2c(-c3cc(O)c(O)c(O)c3)oc3cc(O)cc(O)c3c2=O)C(O)C(O)C1O (centres undefined)	0%	-102%	9.3µM*	0%
CCOC(=O)c1c(C)oc2nc(C)nc(N3CCN(c4ccc(C(C)=O)cc4)CC3)c12	.	.	.	4%
CCCNC(=O)C1CCC(Cn2c(=O)c3sccc3n(CC(=O)NCc3ccccc3)c2=O)CC1 (centres undefined)	.	.	.	7%
SMILES	SARS PLpro yeast	Pf growth 96h	Pf growth 48h	Sm TGR inh
CN(C)Cc1c(O)ccc2c(=O)c(-c3ccccc3Cl)c(C(F)(F)F)oc12	1%	?	?	0%
Cc1ccccc1NC(=O)/C(=C/c1cccs1)NC(=O)c1ccco1	9%	-26%	4%	9%
CC1(C)CC(=O)c2cnc(NCC3CCCO3)nc2C1 (centres undefined)	4%	.	26%	21%
O=[N+]([O-])c1ccc2nc(Cl)nc(-c3ccccc3)c2c1	0%	53%	33%	?
COC(=O)c1ccc(CNC(=O)C2CCC(=O)N(CCN3CCOCC3)C2)cc1 (centres undefined)	-2%	-23%	8%	-21%
O=[N+]([O-])c1ccccc1Sc1nccn1Cc1ccccc1	23%	3.3µM*	7%	5%
CCCOc1ccccc1Nc1nnc(C)c(=O)[nH]1	4%	13µM*	15%	-10%
CCc1ccc(NC2=NC(C(=O)c3ccccc3)CC(=O)N2)cc1 (centres undefined)	-6%	.	2%	4%
Cc1cccc(N2CCN(C(=O)CCc3nnc4n(CC(C)C)c(=O)c5ccccc5n34)CC2)c1C	.	.	.	0%
Cn1c(=O)cc(SCC(=O)N2CCN(Cc3ccc4c(c3)OCO4)CC2)c2ccccc21	3%	?	2%	2%
COc1ccccc1CNC(=O)CN1C(=O)CSc2c1c(C)nn2-c1ccccc1	.	.	.	2%
O=C(Nc1cccc([N+](=O)[O-])c1)c1cccc(C(=O)Nc2cccc([N+](=O)[O-])c2)c1	2%	?	2.9µM*	-17%
O=C(NC(=S)N1CCCC1)c1ccccc1F	-1%	-6%	-25%	-1%
O=C(NNC(=S)NCc1ccccc1)c1cccnc1	-2%	2.1µM*	?	2%
COc1ccc(/C=C/C2=CC(C)(C)NC(=S)N2)cc1OC	4%	-24%	?	2.8µM*
O=c1c2ccccc2nc(/C=C/c2cccnc2)n1CCc1ccccc1	-4%	?	?	-3%
Cc1ccccc1CNC(=O)Cn1ncn2nc(-c3cccs3)cc2c1=O	.	.	.	2%
CCOC(=O)c1nnn(-c2nonc2N)c1COc1ccc(F)cc1	2%	.	.	9%
Cc1onc(-c2ccc(Cl)cc2Cl)c1-c1csc(N/N=C/c2ccccc2Cl)n1	0%	?	6.6µM*	10%
COc1ccc(NC2CCCN(C(=O)CN3C(=O)c4ccccc4C3=O)C2)cc1OC (centres undefined)	3%	-9%	-5%	-35%
Cc1ccc([C@@H]2[C@@H]3C(=O)N(C)C(=O)[C@@H]3[C@@H]3C(=O)Nc4ccccc4C(=O)N23)cc1	0%	14%	41%	-7%
CC(Oc1cccc(Cl)c1)C(=O)Nc1ccc(N2CCOCC2)cc1N1CCOCC1 (centres undefined)	-23%	?	6.6µM*	1%
CCCN1CCC(NCc2cn(C)nc2-c2ccc(Oc3ccccc3)cc2)CC1	0%	?	1.7µM*	21%
C=C(C)COc1ccc2c3c(c(=O)oc2c1OCC(=C)C)CCC3	3%	?	-4%	-30%
CCOc1ccccc1OCCCOc1ccc([N+](=O)[O-])cc1Cl	-33%	10µM*	?	4%
Cn1cccc1/C=C1/C(=O)NC(=S)N(Cc2ccc(F)cc2)C1=O	1%	27%	-3%	25µM*
